Experimental data from PubChem BioAssay.
Values joined by “and” are separate entries in the source; they are usually repeats but may differ in a detail not shown here. Equal values may be shown once.

How the values were obtained:
[1] = test system: Botulinum neurotoxin type F light chain protease (Clostridium botulinum); test: Clostridium botulinum type F light chain protease inhibitors, microsphere substrate cleavage, validation (AID 588459); settings: multiplex microsphere protease substrate cleavage assay, flow cytometry; at 10 µM; stronger effect = higher value
[2] = biological target: Botulinum neurotoxin type A (Clostridium botulinum) (UniProt P0DPI0); test: BoNT/A light chain protease inhibitors, biochemical, multiplex microsphere flow cytometry, validation set (AID 588460); settings: at 10 µM, stronger effect = higher value
[3] = biological target: Lethal factor (Bacillus anthracis) (UniProt P15917); test: Bacillus anthracis lethal factor inhibition, microsphere flow cytometry protease assay, validation at 10 µM (AID 588461); settings: multiplex microsphere protease cleavage assay, stronger effect = higher value

Measured: inhibition

O=C(O)C1CSC(c2ccco2)N1 (centres undefined)
inactive: [1] -2.3% | [2] -2.5% | [3] -0.8%

O=C(CCCN1C(=O)/C(=C\c2cccs2)SC1=S)Nc1ccccn1
inactive: [1] 4% | [2] 5.2% | [3] 18.8%

CC(C)[N+](C)(CCOC(=O)C1c2ccccc2Oc2ccccc21)C(C)C
inactive: [1] -0.1% | [2] 0.5% | [3] 4%

Cc1ccc2c(c1)C(O)(C1COC(C)(C)CC1=O)C(=O)N2C (centres undefined)
inactive: [1] -1.1% | [2] 1.7% | [3] -0.8%

C=C(C)COc1ccc(-c2n[nH]c(C)c2-c2ccc(OC)cc2)c(O)c1
inactive: [1] -1.3% | [2] -0.9% | [3] 5.2%

C[C@]12CC[C@@H]3c4ccc(O)cc4CC[C@H]3[C@@H]1C[C@@H](O)[C@@H]2O[C@@H]1O[C@H](C(=O)O)[C@@H](O)[C@H](O)[C@H]1O
inactive: [1] -1.9% | [2] 0.2% | [3] -6.5%

Cc1ccc(CN2CCN(CCCc3ccccc3)CC2CCO)cc1 (centres undefined)
inactive: [1] 0.2% | [2] -0.2% | [3] -3.4%

CCCCC(=O)O[C@H]1CC[C@H]2[C@@H]3CCc4cc(O)ccc4[C@H]3CC[C@]12C
inactive: [1] 0.5% | [2] 0.1% | [3] -1.7%

NC(N)=N/N=C/c1c(Cl)cccc1Cl
inactive: [1] -0.2% | [2] 0.6% | [3] 0.5%

COc1ccc(CC(=O)NCC2(c3ccc(OC)c(OC)c3)CCOCC2)cc1
inactive: [1] 3.5% | [2] -0.9% | [3] -1.6%

O=C(CN1C(=O)c2ccccc2C1=O)Nc1cccc([N+](=O)[O-])c1
inactive: [1] -5.7% | [2] -0.9% | [3] -2%

O=C(Nc1ccccc1)OCC1CCCN2CCCCC12 (centres undefined)
inactive: [1] 0.6% | [2] 0.3% | [3] 2.5%

C/C=C/c1ccc(OCCCCN2CC(C)CC(C)C2)c(OC)c1 (centres undefined)
inactive: [1] 3.1% | [2] -0.5% | [3] -6%

COc1ccc(C(=O)Oc2ccc3c(C)cc(=O)oc3c2C(C)=O)cc1
inactive: [1] 0.7% | [2] -0.3% | [3] 3%

COc1c2occc2c(OC)c2c(=O)cc(C(F)(F)C(F)(F)F)oc12
inactive: [1] 2.3% | [2] 0.5% | [3] 0.4%

O=C(/C=C/c1ccc(F)cc1)NC(=S)N1CCCCC1c1cccnc1 (centres undefined)
inactive: [1] 1% | [2] -0.6% | [3] -0.1%

N/C(=N\OC(=O)/C=C/c1ccccc1)c1ccc(Br)cc1
inactive: [1] -3.1% | [2] -0.1% | [3] 2.5%

C#C[C@]1(O)CC[C@H]2[C@@H]3CCC4=C(CCC(=O)C4)[C@H]3CC[C@@]21C
inactive: [1] 0.3% | [2] 0.1% | [3] 0.8%

COc1cc(/C=C/C(=O)N2CCCC2)cc(OC)c1OC
inactive: [1] -1.5% | [2] 0.4% | [3] 4.4%

CC12COC3(C(=O)Nc4ccc(F)cc4)CC1CCC32C (centres undefined)
inactive: [1] 3.3% | [2] 1% | [3] -1.8%

CCc1cc2c3c(c(=O)oc2cc1O)CCCC3
inactive: [1] -1.1% | [2] 2.2% | [3] 4.1%

CC(=O)Nc1ccc(S(=O)(=O)c2ccc(N)cc2)cc1
inactive: [1] -3.7% | [2] -0.4% | [3] -3.2%

COc1ccc(/C=C2\CC/C(=C\c3ccc(OC)c(OC)c3)C2=O)cc1OC
inactive: [1] 1.7% | [2] 0.1% | [3] -5.9%

OCCOCCN1CCN(C(c2ccccc2)c2ccc(Cl)cc2)CC1 (centres undefined)
inactive: [1] 0.1% | [2] -1.8% | [3] 1.1%

COc1cc(/C=C/C(=O)CC(=O)/C=C/c2ccc(O)c(OC)c2)ccc1O
inactive: [1] 12.2% | [2] 9.5% | [3] -0.9%

CS(=O)(=O)NCc1ccc(C(=O)NCc2ccccc2)cc1
inactive: [1] 2.9% | [2] 0.5% | [3] -4.2%

CC(=O)CCc1oc2ccccc2c1-c1ccccc1
inactive: [1] -0.7% | [2] -1.4% | [3] -3.1%

O=C1NC(=O)C(c2ccccc2)(c2ccccc2)N1
inactive: [1] 1.3% and 5.2% | [2] -1% and -1.4% | [3] 0.3% and -2.4%

COc1ccc(C2C(C#N)=C(N)Oc3cc(C)[nH]c(=O)c32)c(OC)c1OC (centres undefined)
inactive: [1] 1.9% | [2] 0.1% | [3] 0.8%

CC[C@H]1CN2CCc3cc(OC)c(OC)cc3[C@@H]2C[C@@H]1C[C@H]1NCCc2cc(OC)c(OC)cc21
inactive: [1] 3.7% | [2] 0.9% | [3] 0.6%

C=CCNC(=O)c1ccc(-c2cccc([N+](=O)[O-])c2)o1
inactive: [1] -1.3% | [2] -0.6% | [3] -3%

CC(C)c1ccc(OCc2ccc(C(=O)O)o2)cc1
inactive: [1] 0.6% | [2] -0.2% | [3] 2.5%

CCC(NC(C)C)C(O)c1ccc(O)c(O)c1 (centres undefined)
inactive: [1] -5.4% | [2] -0.9% | [3] -4%

COc1ccc(C2=NOC(COc3ccc4c(C)cc(=O)oc4c3)C2)c(OC)c1 (centres undefined)
inactive: [1] -0.4% | [2] 1.7% | [3] 0%

CS(=O)(=O)Nc1cccc(C(=O)CC2(O)C(=O)Nc3ccc(Br)cc32)c1 (centres undefined)
inactive: [1] 3.1% | [2] 1.3% | [3] 6.6%

O=C(NCc1ccc2c(c1)OCO2)c1ccc2c(c1)OCCO2
inactive: [1] 2% | [2] 0.7% | [3] -0.5%

CC(=O)OC1c2c(ccc3ccc(=O)oc23)OC(C)(C)C1OC(=O)CC(C)C (centres undefined)
inactive: [1] -0.2% | [2] -1.5% | [3] -3.2%

CCSC(SCC)[C@H](O)[C@@H](O)[C@H](O)[C@H](O)CO
inactive: [1] 3.3% | [2] -0.7% | [3] -1.5%

CC1(C)C2CCC1(C(=O)O)c1nc3ccccc3nc12 (centres undefined)
inactive: [1] -0.2% | [2] -0.9% | [3] -0.2%

COc1ccc(OC)c(C(=O)c2coc3ccc(O)cc23)c1
inactive: [1] -0.5% | [2] -1.6% | [3] 7%

O=C(NC(=S)Nc1nc(-c2ccccc2)cs1)c1ccco1
inactive: [1] 4.3% | [2] -0.2% | [3] -0.3%

C[C@]12CCC(=O)C[C@@H]1CC[C@@H]1[C@@H]2CC[C@]2(C)C=CC[C@@H]12
inactive: [1] 3.9% | [2] 0.7% | [3] -1.3%

O=C(c1ccccc1F)c1cc2c(cc1[N+](=O)[O-])OCCO2
inactive: [1] 5.4% | [2] -0.4% | [3] 3.6%

Oc1ccc(/C=C/c2cc(O)cc(O)c2)cc1
inactive: [1] -6.7% | [2] -2.2% | [3] 3.7%

COc1ccc2oc(C)c(C(N)=O)c2c1
inactive: [1] -1.6% | [2] 0.5% | [3] -0.4%

CC(C)CC(=O)N(Cc1ccc(F)cc1)C1CCS(=O)(=O)C1 (centres undefined)
inactive: [1] 8.9% | [2] 3.7% | [3] -4%

CC(C)CN1CCN(Cc2ccc3ncccc3c2)CC1CCO (centres undefined)
inactive: [1] -0.3% | [2] 0.8% | [3] 0.5%

CCCN1CCC(NC(=O)Nc2ccc(Br)cc2)CC1
inactive: [1] 0.5% | [2] -1.7% | [3] -2%

CC[n+]1ccc2cc(OC)c(OC)cc2c1Cc1ccc(OC)c(OC)c1
inactive: [1] -0.2% | [2] 0.7% | [3] -0.5%

NC(=O)c1ccccc1O
inactive: [1] -3.5% | [2] -1.1% | [3] 2.5%

CCOC(=O)n1c(=O)oc2ccccc21
inactive: [1] 0.5% | [2] 0.5% | [3] -4%

Clc1ccc2c(c1)CCc1cccnc1C2=C1CCNCC1
inactive: [1] -4.1% | [2] -0.7% | [3] 5.5%

COc1cc2c(cc1OC)-c1cc(NC3CCCCCC3)nc(=O)n1CC2
inactive: [1] -2.3% | [2] -1.4% | [3] -7.4%

O=C(NCc1ccc(N2CCCC2=O)cc1)c1cccc(Cl)c1
inactive: [1] -4.5% | [2] -2.2% | [3] 1%

CCNC(=S)N1CCN(CCN2C(=O)c3cccc4cccc(c34)C2=O)CC1
inactive: [1] 5.8% | [2] 3.7% | [3] 10.2%

CC1(C#CC[N+]2(C)CCCCC2)CCC2C(O1)c1ccccc1OC2(C)C (centres undefined)
inactive: [1] 2.6% | [2] -0.8% | [3] -2.1%

COc1ccc(C2=C(CN(C)C)C(c3ccccc3)c3ccccc3O2)cc1 (centres undefined)
inactive: [1] -3% | [2] -3.7% | [3] -2.3%

O=C(COc1ccc(F)cc1)OCCN1CCOCC1
inactive: [1] 1.8% | [2] -1% | [3] -5.2%

O=C1C(=O)c2ccccc2C(O)=C1c1ccccc1F
inactive: [1] 4.6% | [2] 0.5% | [3] -1.5%

CC(=O)N1CC2(C)CN(C(C)=O)CC(C)(C1)C2
inactive: [1] -2.3% | [2] -1.6% | [3] 7.3%

O=C1Cc2ccccc2C(c2ccccc2)N1 (centres undefined)
inactive: [1] -0.1% | [2] -0.3% | [3] -3.1%

CC(=O)c1c(N)nc2n(c1=O)CCCCC2
inactive: [1] -2.9% | [2] -1% | [3] -2.9%

Cc1nc(NCc2ccco2)c(C#N)c2c1COC(C)(C)C2
inactive: [1] 1% | [2] -1.2% | [3] -0.5%
